Test results reported in PubChem BioAssay AID1159580 (chemical genetic matrix, 2015).
In all, about 5,500 compounds went through this assay and about 2,000 (36%) were called active. About 18% were inconclusive and are not listed. Cut-off read from the data, not from the text of the source: active = normalized growth mostly below about 0.91 (no sharp cut-off); inconclusive = no clear call, values can overlap the other calls; inactive = mostly above about 0.92. Some of the results follow.

Assay: chemical genetic growth profiling, strain panel (AID 1159580);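 note: tested at 20 µM; growth read once vehicle control cultures reached saturation at 30 °C; 1 = growth at the plate median or of vehicle wells; lower values mean less growth of the strain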
Settings: growth OD
[1] = S. cerevisiae deletion strains, locus YDR150W, strain NUM1, active compounds read low
[2] = S. cerevisiae deletion strains, locus YGR229C, strain SMI1, active compounds read low
[3] = S. cerevisiae deletion strains, locus YMR307W, strain GAS1, active compounds read low
[4] = S. cerevisiae deletion strains, locus YNL153C, strain GIM3, active compounds read low

Measured: normalized growth

CC(C)N(C(=O)SCC(Cl)=C(Cl)Cl)C(C)C
inactive: S. cerevisiae deletion strains, locus YAL013W, strain DEP1, active compounds read low 1.01 | S. cerevisiae deletion strains, locus YBR021W, strain FUR4, active compounds read low 1.01 | S. cerevisiae deletion strains, locus YBR229C, strain ROT2, active compounds read low 1.01 | S. cerevisiae deletion strains, locus YCL029C, strain bik1, active compounds read low 1.01 | S. cerevisiae deletion strains, locus YDL035C, strain GPR1, active compounds read low 1.01 | S. cerevisiae deletion strains, locus YDL074C, strain BRE1, active compounds read low 1.04 | S. cerevisiae deletion strains, locus YDL101C, strain DUN1, active compounds read low 1.02 | S. cerevisiae deletion strains, locus YDL134C, strain PPH21, active compounds read low 1.02 | S. cerevisiae deletion strains, locus YDL185W, strain tfp1, active compounds read low 0.999 | S. cerevisiae deletion strains, locus YDL192W, strain arf1, active compounds read low 0.998 | S. cerevisiae deletion strains, locus YDR101C, strain arx1, active compounds read low 0.998 | [1] 1.02 | S. cerevisiae deletion strains, locus YDR162C, strain NBP2, active compounds read low 1.02 | S. cerevisiae deletion strains, locus YDR318W, strain mcm21, active compounds read low 1 | S. cerevisiae deletion strains, locus YDR388W, active compounds read low 1 | S. cerevisiae deletion strains, locus YDR502C, strain sam2, active compounds read low 1 | S. cerevisiae deletion strains, locus YEL061C, strain CIN8, active compounds read low 1.01 | S. cerevisiae deletion strains, locus YER110C, active compounds read low 0.998 | S. cerevisiae deletion strains, locus YER155C, strain BEM2, active compounds read low 1.02 | S. cerevisiae deletion strains, locus YER167W, strain BCK2, active compounds read low 1.03 | S. cerevisiae deletion strains, locus YGL078C, strain dbp3, active compounds read low 0.996 | S. cerevisiae deletion strains, locus YGL086W, strain mad1, active compounds read low 1.01 | S. cerevisiae deletion strains, locus YGL248W, strain PDE1, active compounds read low 1.02 | S. cerevisiae deletion strains, locus YGR078C, strain PAC10, active compounds read low 1.02 | S. cerevisiae deletion strains, locus YGR135W, strain pre9, active compounds read low 0.995 | [2] 1.04 | S. cerevisiae deletion strains, locus YGR252W, strain gcn5, active compounds read low 0.945 | S. cerevisiae deletion strains, locus YHR030C, strain SLT2, active compounds read low 1.02 | S. cerevisiae deletion strains, locus YHR079C, strain IRE1 (second series), active compounds read low 1 | S. cerevisiae deletion strains, locus YHR094C, strain hxt1, active compounds read low 1.01 | S. cerevisiae deletion strains, locus YHR200W, strain rpn10, active compounds read low 1 | S. cerevisiae deletion strains, locus YIL066C, strain RNR3, active compounds read low 1.02 | S. cerevisiae deletion strains, locus YIL073C, strain SPO22, active compounds read low 1.04 | S. cerevisiae deletion strains, locus YIL125W, strain kgd1, active compounds read low 1 | S. cerevisiae deletion strains, locus YIR030C, strain dcg1, active compounds read low 1 | S. cerevisiae deletion strains, locus YJL095W, strain BCK1, active compounds read low 1.03 | S. cerevisiae deletion strains, locus YJL134W, strain LCB3, active compounds read low 1.02 | S. cerevisiae deletion strains, locus YJL168C, strain set2, active compounds read low 1 | S. cerevisiae deletion strains, locus YJL187C, strain SWE1 (second series), active compounds read low 1.01 | S. cerevisiae deletion strains, locus YJR043C, strain POL32, active compounds read low 1.01 | S. cerevisiae deletion strains, locus YJR075W, strain HOC1, active compounds read low 1.03 | S. cerevisiae deletion strains, locus YKL009W, strain mrt4, active compounds read low 1.01 | S. cerevisiae deletion strains, locus YKL068W, active compounds read low 1.01 | S. cerevisiae deletion strains, locus YKL085W, strain MDH1 (second series), active compounds read low 1.01 | S. cerevisiae deletion strains, locus YKL085W, strain MDH1, active compounds read low 1.01 | S. cerevisiae deletion strains, locus YKL190W, strain CNB1, active compounds read low 1.04 | S. cerevisiae deletion strains, locus YKR001C, strain vps1, active compounds read low 0.987 | S. cerevisiae deletion strains, locus YLR039C, strain RIC1, active compounds read low 0.9 | S. cerevisiae deletion strains, locus YLR058C, strain SHM2, active compounds read low 1.01 | S. cerevisiae deletion strains, locus YLR102C, strain apc9, active compounds read low 1.01 | S. cerevisiae deletion strains, locus YLR262C, strain YPT6, active compounds read low 0.977 | S. cerevisiae deletion strains, locus YLR268W, strain sec22, active compounds read low 0.981 | S. cerevisiae deletion strains, locus YLR330W, strain CHS5, active compounds read low 1.01 | S. cerevisiae deletion strains, locus YLR342W, strain FKS1 (second series), active compounds read low 1.02 | S. cerevisiae deletion strains, locus YLR371W, strain rom2, active compounds read low 1 | S. cerevisiae deletion strains, locus YLR418C, strain cdc73, active compounds read low 0.996 | S. cerevisiae deletion strains, locus YML016C, strain PPZ1, active compounds read low 1.02 | S. cerevisiae deletion strains, locus YML032C, strain rad52, active compounds read low 1 | S. cerevisiae deletion strains, locus YML124C, strain tub3, active compounds read low 1 | S. cerevisiae deletion strains, locus YMR078C, strain ctf18, active compounds read low 1.01 | S. cerevisiae deletion strains, locus YMR223W, strain ubp8, active compounds read low 0.998 | S. cerevisiae deletion strains, locus YMR263W, strain SAP30, active compounds read low 1.03 | [3] 1.01 | S. cerevisiae deletion strains, locus YNL067W, strain RPL9B, active compounds read low 1.02 | S. cerevisiae deletion strains, locus YNL128W, strain TEP1, active compounds read low 1.02 | [4] 1.01 | S. cerevisiae deletion strains, locus YNL233W, strain BNI4, active compounds read low 1.02 | S. cerevisiae deletion strains, locus YNL250W, strain rad50, active compounds read low 0.999 | S. cerevisiae deletion strains, locus YNL271C, strain bni1, active compounds read low 1 | S. cerevisiae deletion strains, locus YNL298W, strain CLA4, active compounds read low 0.986 | S. cerevisiae deletion strains, locus YNL307C, strain MCK1, active compounds read low 0.979 | S. cerevisiae deletion strains, locus YNL322C, strain KRE1, active compounds read low 1.01 | S. cerevisiae deletion strains, locus YNR052C, strain pop2, active compounds read low 1 | S. cerevisiae deletion strains, locus YOL006C, strain TOP1, active compounds read low 1.08 | S. cerevisiae deletion strains, locus YOL012C, strain htz1 0.763 | S. cerevisiae deletion strains, locus YOL147C, strain pex11, active compounds read low 1 | S. cerevisiae deletion strains, locus YOR061W, strain CKA2, active compounds read low 1.02 | S. cerevisiae deletion strains, locus YOR069W, strain VPS5, active compounds read low 1.02 | S. cerevisiae deletion strains, locus YOR136W, strain idh2, active compounds read low 0.996 | S. cerevisiae deletion strains, locus YOR144C, strain elg1, active compounds read low 1.01 | S. cerevisiae deletion strains, locus YOR184W, strain ser1, active compounds read low 0.99 | S. cerevisiae deletion strains, locus YOR316C, strain cot1, active compounds read low 1.01 | S. cerevisiae deletion strains, locus YPL055C, strain LGE1, active compounds read low 1.04 | S. cerevisiae deletion strains, locus YPL241C, strain CIN2, active compounds read low 1.02 | S. cerevisiae deletion strains, locus YPR119W, strain clb2, active compounds read low 1 | S. cerevisiae deletion strains, locus YPR141C, strain kar3, active compounds read low 1 | S. cerevisiae deletion strains, locus YPR163C, strain tif3, active compounds read low 0.998 | S. cerevisiae deletion strains, locus YPR167C, strain met16, active compounds read low 1.01 | S. cerevisiae deletion strains, strain wtn01, active compounds read low 0.998 | S. cerevisiae strains, strain wild type, active compounds read low 1.01

COc1cc2c(c(OC)c1OC)-c1ccc(OC)c(=O)cc1C(NC(C)=O)CC2 (stereo unspecified)
inactive: S. cerevisiae deletion strains, locus YAL040C, strain CLN3, active compounds read low 0.95 | [1] 1.03 | S. cerevisiae deletion strains, locus YDR363W, strain ESC2, active compounds read low 1 | S. cerevisiae deletion strains, locus YER002W, strain NOP16, active compounds read low 1.01 | [2] 1 | [3] 0.984 | [4] 1.06 | S. cerevisiae deletion strains, locus YNL175C, strain NOP13, active compounds read low 1.01 | S. cerevisiae deletion strains, locus YNL197C, strain WHI3, active compounds read low 1.01 | S. cerevisiae deletion strains, locus YNL224C, strain SQS1, active compounds read low 1 | S. cerevisiae deletion strains, locus YOR083W, strain WHI5 (second series), active compounds read low 1.02
